# D1 antag: antagonists of human D1 dopamine receptor | activity change, negative = inhibition, % at 10 µM | 360,000 compounds, 3.2% hits | HEK293 TREx D1 cells, calcium flux, dopamine EC80; stronger effect = lower value | AID 504652 | P21728; in the data active = activity change below about -30%; note: % is set by controls: 0 for no effect and ±100 for the full control effect
#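 Using tetracycline-induced force-coupled D1 Hek293 cells and a calcium dye, signals were followed for 180 s after compound, then for 180 s after EC80 dopamine, to detect inhibitors.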
# TRHR PAM: allosteric enhancers of human TRH receptor; TRHR cells, fluo-8 calcium fluorescence, EC20 TRH enhancement; 360,000 compounds, 0.66% hits; P34981; enhancement, % at 2 µM; AID 493056; in the data active = enhancement above about 30%; note: 0% is about no effect
# Target sequence (P34981 whole entry, looked up): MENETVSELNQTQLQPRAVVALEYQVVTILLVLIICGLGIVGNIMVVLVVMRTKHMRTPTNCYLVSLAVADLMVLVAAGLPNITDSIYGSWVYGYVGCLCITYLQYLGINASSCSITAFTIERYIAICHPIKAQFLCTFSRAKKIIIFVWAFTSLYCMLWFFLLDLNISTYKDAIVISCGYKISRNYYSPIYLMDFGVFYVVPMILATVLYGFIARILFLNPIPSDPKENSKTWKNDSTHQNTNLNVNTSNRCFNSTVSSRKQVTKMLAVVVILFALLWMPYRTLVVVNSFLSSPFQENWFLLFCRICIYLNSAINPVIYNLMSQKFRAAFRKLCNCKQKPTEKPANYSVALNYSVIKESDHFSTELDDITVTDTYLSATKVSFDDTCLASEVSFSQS
#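 TRHR-expressing cells loaded with fluo-8 calcium dye were read kinetically (ex 480/em 530) during compound addition, then stimulated with an EC20 of TRH (10 nM final). Enhancement of the Gq-mediated intracellular calcium response was scored.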
# TRHR agonist: activates the human TRH receptor | 360,000 compounds, 0.18% hits | activation, % at 2 µM | TRHR cells, calcium flux fluo-8, FDSS agonist mode; note: 0% is about no effect
#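 Steps: seed TRHR cells overnight; add fluo-8 no-wash Ca dye, RT 30 min–1.5 h; record 10 s baseline; pin-transfer compounds; monitor fluorescence 1 cycle/s for the agonist window. Calcium increases flag candidate agonists.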
# D1 potentiator: human D1 dopamine receptor positive modulation; AID 504651; P21728; 360,000 compounds, 0.036% hits; potentiation, % at 10 µM; HEK293 TREx D1 cells, calcium flux, dopamine EC20 potentiation; in the data active = potentiation above about 30%; note: 0% is about no effect
# D1 agonist: human D1 receptor agonism; HEK293 T-REx D1 cells, calcium flux, agonist mode; activation, % at 2 µM; 360,000 compounds, 1% hits; AID 504660; note: 0% is about no effect
#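 Inducible HEK293 T-REx D1 cells, force-coupled to calcium signalling, were plated at 4000 cells/well with tetracycline and held overnight at 30 C. After no-wash calcium dye loading, compound-evoked calcium rise over 180 s flagged agonists.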
# Numbers without * were called inactive; . = not tested or not shown; ! = not confirmed by another sample. Rows were chosen to be rich in hits. Some 4.6% of all compounds tested hit in one or more screens of this group. Cut-off read from the data, not from the text of the source, unless noted: active = activation above about 30%; inactive = the rest.
SMILES,D1 antag,TRHR PAM,TRHR agonist,D1 potentiator,D1 agonist
COc1ccc(CCC(=O)NNC(=O)Cn2nc(C)cc2C)cc1,-58.0*,15.4,0.9,-10.6,3.9
C=CCSc1ncc(CO)n1Cc1ccccc1,-50.2*,5.0,-0.7,2.3,-1.0
CCc1nn(CC(=O)N2CCN(c3cccc(C)c3C)CC2)c(=O)c2cc3sccc3n12,1.9,-1.5,0.0,-2.7,-0.2
CN(C)CCNc1nc2sc3c(c2c(=O)n1Cc1ccccc1)CCCCC3,-23.4,11.1,4.6,-5.1,65.2*
Cc1ccc(S(=O)(=O)Nc2cccc(-c3ccc(N4CCCCC4)nn3)c2)s1,-80.5*,-2.2,-0.7,-2.4,1.0
CCOC(=O)c1c(S(=O)(=O)N2CCC(C(=O)Nc3ccc(C)cc3C)CC2)c(C)n(C)c1C,-11.2,2.9,-0.4,-0.8,0.9
NC(=O)c1cc2ccccc2oc1=NCc1ccccc1,11.2,0.3,-0.2,-0.8,-0.7
Cc1ccc(-n2ncc3c(Nc4cccc(C)c4C)ncnc32)cc1,-32.4*,-5.5,0.2,-3.0,-2.3
COc1ccc(CCN2C(=O)CSC2c2cccc([N+](=O)[O-])c2)cc1OC (configuration not stated),-30.2*,-5.0,0.1,-4.3,-1.8
Cc1noc(C(=O)N2CCN(c3ccc(F)cc3)CC2)c1Cl,-69.2*,4.9,-0.3,-3.0,2.3
O=C(O)COn1c(-c2ccccc2)nc2ccc(Cl)cc21,-8.2,-4.2,0.2,-4.2,0.8
COc1ccc(C(CCNCc2ccc(OC)c(OC)c2)c2ccc(F)cc2)cc1 (configuration not stated),-3.2,-1.9,0.5,3.0,26.5
COc1ccc2nc(N(Cc3cccnc3)C(=O)Cc3ccccc3)sc2c1,.,3.2,-0.5,-1.4,18.2
Cc1ccc(COc2ccc3c(c2)OCO3)cc1,-11.3,8.5,0.0,-7.8,4.1
Cc1ccc(CNC(=O)Cn2ccn(-c3ccc(F)cc3)c(=O)c2=O)cc1,7.2,3.7,-0.1,2.1,0.4
COc1ccc(C(=O)CC2(O)C(=O)N(CCc3ccccc3)c3ccc(Br)cc32)cc1OC (configuration not stated),0.7,-17.4,0.6,0.1,4.5
COc1cccc(-c2cccc(NC(=O)C3CCN(Cc4nccs4)CC3)c2)c1,-1.3,-4.6,-0.2,-0.6,0.2
CC(=O)c1ccc(NC(=O)c2cccc(N3C(=O)c4ccccc4C3=O)c2)cc1,-31.5*,6.7,0.6,-0.4,2.1
CCOc1ccc(C(C)NC(=S)NCc2ccc(F)cc2)cc1 (configuration not stated),0.7,0.0,3.4,0.3,58.6*
O=C(CSc1nccn1-c1cccc(Cl)c1)Nc1cccc2ccccc12,10.6,16.9,0.2,1.5,3.2
CCOC(=O)c1nn(-c2ccc(C)cc2)c(=O)cc1OCC(=O)Nc1cc(C)ccc1OC,-42.4*,9.7,0.0,-5.8,4.6
CC(=O)c1c(C)n(-c2cccc(Cl)c2)c2ccc(OC(=O)c3ccccc3)cc12,4.0,14.9,-0.7,-0.1,2.4
COc1ccc(CCn2c(C3CCCCC3)nc3c(c(=O)c4ccccc4n3C)c2=O)cc1OC,10.7,-4.9,-0.8,4.6,4.4
O=C(c1cccs1)N1CCc2c([nH]c3ccccc23)C1c1ccccn1 (configuration not stated),1.9,0.5,0.1,-0.8,0.0
CN1CCC(N(C)CC(O)c2ccccc2)CC1 (configuration not stated),9.9,-0.6,1.3,-2.5,0.0
SMILES,D1 antag,TRHR PAM,TRHR agonist,D1 potentiator,D1 agonist
O=C(CSc1nnc2scc(-c3ccccc3)n12)N1CCN(Cc2ccccc2)CC1,11.8,39.0*,-0.1,-5.2,0.1
COc1c(Cl)cc(Cl)cc1/C=C(\C#N)c1nc2ccccc2[nH]1,-60.6*,-4.6,0.1,-6.6,11.8
COc1ccc(C(=O)NNC(=O)CN2CCC(n3nnc4cc(F)ccc43)CC2)cc1,-34.3*,1.7,-0.1,3.4,1.4
CCc1ccc(S(=O)(=O)NCc2ccc(N3CCN(C)CC3)cc2)cc1,1.3,0.9,-0.2,-1.8,4.7
Cc1ccc(Cl)cc1Nc1nn2c(=O)c3ccc(C(=O)NCc4ccc(F)cc4)cc3nc2s1,-33.4*,-0.5,-1.2,-4.3,1.6
OCCNCC(O)Cn1c2ccccc2c2ccccc21 (configuration not stated),3.6,2.6,0.2,-3.4,2.7
CC1=C(C(N)=O)C(c2cccc(C)c2)n2nc(-c3ccc(Cl)cc3)nc2N1 (configuration not stated),-25.7,-4.1,1.0,-2.0,3.1
CCOC(=O)Cn1nnnc1CN1CCN(c2ccc(OC)cc2)CC1,-1.6,33.6*,0.8,-3.4,3.6
Cc1ccc(C(=O)N2CCN(c3ccc(N4CCOCC4)nn3)CC2)cc1,-32.1*,4.3,-0.4,-10.6,0.7
CC(=O)Nc1ccc(NC(=O)C(Cc2ccccc2)NS(=O)(=O)c2ccc3c(c2)oc(=O)n3C)cc1 (configuration not stated),1.3,-1.9,0.0,-1.4,1.4
Cc1ccc(S(=O)(=O)NCC(=O)NC2CCCC2)cc1,7.7,-1.3,-0.4,-4.0,-0.5
Cc1ccc2nc(COc3ccccc3NC(=O)C(C)(C)C)cc(=O)n2c1,12.9,-3.0,0.1,1.1,-0.4
CCCn1c(-c2cccc(Br)c2)nc2ccccc21,-35.3*,2.6,-2.5,-2.7,0.5
CCOC(=O)/C(C#N)=C/c1ccc(-c2ccc(Br)cc2)o1,-21.5,36.8*,9.3,-1.1,9.9
CCOC(=O)N1CCc2c(sc3c2c(=O)n(CCc2ccccc2)c(=O)n3Cc2ccc(C)cc2C)C1,-2.2,3.7,0.5,1.0,2.3
CN(c1nnc(NC(=O)Nc2ccccc2C(F)(F)F)s1)C1CCCCC1,-7.5,-1.7,-1.2,-5.0,0.2
Cc1ccc(N=C2NC(=O)/C(=C/c3cn(C)c4ccccc34)S2)cc1C,-98.5*,7.3,17.6,-1.8,54.1*
CC(C)c1nn2c(=O)cc(COC(=O)CNC(=O)c3ccccc3)nc2s1,-12.2,-1.9,-0.4,-6.1,-1.6
O=C(NCc1cccs1)c1ccc(Cn2c(SCc3ccccc3)nc3cccnc32)cc1,-1.9,22.6,-1.0,-1.3,8.7
CC(=O)c1ccc(N2CCN(C(=O)c3ccc(OCc4c(C)noc4C)cc3)CC2)cc1,-32.3*,-2.4,-0.7,-2.4,7.5
C=CCn1c(SCc2ccc(F)cc2)nnc1-c1sc2nc(C)cc(C)c2c1N,-38.1*,18.2,-1.4,-1.6,-0.3
CCOC(=O)C1=C(C)NC(SCC(=O)Nc2cc(C)on2)=C(C#N)C1c1cccs1 (configuration not stated),-48.2*,-5.7,-0.3,-6.2,3.3
Cn1cc(C(=O)NCN2CCCCC2)c2ccccc21,-39.6*,-0.7,0.1,-3.7,1.9
Nc1ccc2nc3c(=O)n(C4CCCCC4)c(=O)[nH]c3nc2c1,3.0,29.2,127.9*,3.4,275.7*
COc1ccc2[nH]cc(C(=O)CN3CCN(C/C=C/c4ccccc4)CC3)c2c1,-2.9,8.0,-0.1,-2.5,85.6*

# Bioassay records from PubChem BioAssay.
